Rows were chosen to be rich in hits. Some 21% of all compounds tested hit in one or more screens of this group.
Shiga inhibitor = A qHTS for Small Molecule Inhibitors of Shiga Toxin | Vero cells, Shiga toxin protein synthesis inhibition reporter | inhibition, % at 38.7 µM | actives 9.2% (n = 290,000) | AID 2315, 2010; in the data active means inhibition mostly above about 28%, no sharp cut-off; inactive means mostly below about 43%; further: 0% is about no effect
Cycloheximide cs = Cycloheximide Counterscreen for Small Molecule Inhibitors of Shiga Toxin. cell reporter, cycloheximide protein synthesis inhibition counterscreen. actives 12% (n = 300,000). max response, %; in the data active means max response mostly above about 13%, no sharp cut-off; inactive means mostly below about 14%; further: read at 38.3 µM for the half of the compounds with a filed dose; 0% is about no effect
Pf growth 96h = Primary qHTS for delayed death inhibitors of the malarial parasite plastid, 96 hour incubation | P. falciparum luciferase reporter growth, 96 h | Potency, µM (series often up to 28.7 µM), inactives show top-dose activity change, negative = inhibition, hits mostly inhibitors | actives 6.9% (n = 320,000); further: potency means the concentration at half of the fitted maximal effect; on the % scale 0 is the no-effect control and ±100 the full control effect
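96 h incubation, 37 C, 5% CO2, of luciferase-reporter P. falciparum-infected RBCs (2% hematocrit, 0.05% parasitemia final) with test compounds; endpoint luminescence.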
AMA1-RON2 inh = qHTS for Inhibitors of AMA1-RON; Towards Development of Antimalarial Drug Lead: Primary Screen; Plasmodium falciparum AMA1 (3D7) - RON2 peptide interaction; AID 720542, 2013; actives 0.2% (n = 360,000); Potency, µM (highest dose often 58.2 µM), without a hit: at the highest dose activity change, negative = inhibition, most hits filed as inhibitors; AlphaScreen AMA1-biotinylated RON2 peptide binding;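 further: potency means the concentration at half of the fitted maximal effect; 0% = vehicle wells and -100% = peptide control; nearly all actives have a fitted effect of over 45% in size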
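AMA1 (3D7) with his tag at 25 nM final met compounds first, then biotinylated RON2 peptide at 25 nM; detection used donor plus acceptor beads, 10 µg/mL apiece, read by AlphaScreen after 30 min at room temperature.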
HCV inh = qHTS Assay for Inhibitors of Hepatitis C Virus (HCV); Huh7.5.1 HCVcc-Cre infection, luciferase reporter, 44 h; Potency, µM (doses to about 41.8 µM), inactives show top-dose activity change, negative = inhibition, usual class: inhibitors; actives 3.4% (n = 340,000); AID 651820, 2012; further: potency means the concentration at half of the fitted maximal effect; on the % scale 0 is the no-effect control and ±100 the full control effect
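Luciferase read-out (15 sec integration) after a 15 min room-temperature substrate step quantifies HCVcc-Cre infection. Cells, 1,000 per well, had compound added 4 h post-plating, then virus at ~0.5 moi, and were cultured 44 h.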
Pf growth 48h = Primary qHTS for delayed death inhibitors of the malarial parasite plastid, 48 hour incubation | P. falciparum luciferase growth in erythrocytes, 48 h | Potency, µM (highest dose often 28.7 µM), without a hit: at the top dose activity change, negative = inhibition, actives largely listed as inhibitors | actives 5.9% (n = 310,000) | AID 504832, 2011; further: potency means the concentration at half of the fitted maximal effect; on the % scale 0 is the no-effect control and ±100 the full control effect
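Cell-based growth assay: transgenic P. falciparum expressing firefly luciferase, cultured in red cells within RPMI 1640 containing 0.5% w/v Albumax, 24 mM bicarbonate and gentamycin. A drop in luciferase activity indicates inhibition.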
Starred values were filed as active, the others as inactive; ? = inconclusive; . = no result given; ! = not confirmed by another sample; [ ] = another dose, or the depositor's remark. Unless noted, the call rests on the fitted dose curve; in most records, active means well fitted curve in the direction sought with a large enough effect; inconclusive means small, poorly fitted or top-dose-only effect, or another doubt; inactive means no such curve, though single readings can be large; an effect the other way counts as inactive or inconclusive.

SMILES	Shiga inhibitor	Cycloheximide cs	Pf growth 96h	AMA1-RON2 inh	HCV inh	Pf growth 48h
O=C(c1c(Cl)nc2sccn12)N(C(=O)c1c(Cl)nc2sccn12)c1ccc(Cl)cn1	187.3*	79.7*	-5.2%	-6.7%	-14.8%	.
Cc1ccc(C)n1-c1cccc(C(=O)O)c1	-3.5	-3.2	58.2%	.	-12.1%	21.0%
CC(C)(C)C(=O)N1CCN(c2ccc(NC(=O)c3ccco3)cc2)CC1	9.5	-2.3	?	10.0%	10.6%	-29.0%
Cc1ccn2c(NC(=O)c3ccccc3)c(-c3ccccc3)nc2c1	18.0	1.5	-23.7%	12.0%	-6.1%	6.4%
CC(OC(=O)C1=Cc2ccccc2OC1)C(=O)NCC1CCCO1 (stereo unspecified)	.	.	.	50.8%	-4.6%	.
CCOC(=O)C1(c2ccccc2)CCN(CCC(=O)Nc2cccc(Br)c2)CC1	.	.	?	-15.1%	11.2µM*	?
O=c1oc2ccccc2nc1/C=C(O)/C=C/c1ccc(F)cc1	85.0*	43.9*	?	7.3%	9.0%	-8.2%
COc1ccccc1CNS(=O)(=O)c1ccc(-n2cccn2)cc1	-1.4	7.3	?	0.0%	-16.4%	-20.2%
CC(=O)c1ccc(NC(=O)c2cc(S(=O)(=O)N3CCOCC3)ccc2C)cc1	-13.2	11.0	?	-11.0%	-22.1%	2.1%
Cc1nc2ccccc2c2ncccc12	-3.9	4.4	?	-1.1%	-7.3%	36.6%
FC(F)(F)c1cc(-c2ccccc2)nc(N2CCOCC2)n1	-17.7	0.5	104.7%	18.4%	8.91µM*	34.5%
COc1ccccc1NS(=O)(=O)c1cccc(NC(=O)NCCCl)c1	8.0	0.8	11.7µM*	4.5%	10.1%	0.0%
COc1cc(-c2nc3cnccn3c2Nc2ccc(C)cc2)ccc1O	1.9	16.7	.	-1.7%	?	?
CC1(C(=O)Nc2cccc3ccccc23)CCN1C(=O)Cc1ccc(Cl)cc1Cl (stereo unspecified)	.	.	.	-4.3%	.	.
Cn1cnc2nc[nH]c2c1=O	.	.	.	0.0%	15.0%	.
Cc1ccn2c(NC3CCCC3)c(-c3cccs3)nc2c1	27.5*	22.9*	90.1%	4.0%	-17.9%	36.0%
O=C(Nc1cccnc1)c1ccc(CSc2ccccc2)cc1	73.0*	41.1*	67.3%	-3.3%	-9.8%	67.2%
CC(=O)Oc1c(C)cc(OCC(O)CNC(C)C)c(C)c1C (stereo unspecified)	-9.2	2.3	15.9%	.	.	-1.5%
O=C(N/N=C/c1ccc([N+](=O)[O-])s1)c1cccnc1	-7.0	-2.0	2.94µM*	16.7%	14.1µM*	9.28µM*
COc1ccc(NC(=O)C2CCN(S(=O)(=O)c3cccc4nonc34)CC2)cc1	20.7	-0.7	?	38.2%	5.7%	-14.2%
COc1ccc(NC(=O)Cc2ccc(Cl)cc2Cl)cn1	-12.3	-1.0	1.2%	-8.9%	-4.5%	-5.7%
CCN(CC)S(=O)(=O)c1cc(NC(=O)C(C)N2CC=C(c3ccccc3)CC2)ccc1C (stereo unspecified)	-7.2	4.3	?	5.2%[2.32 µM]	11.2µM*	?
COc1cccc(CN2CC(C(=O)N(C)CC3CCOCC3)CCC2=O)c1 (stereo unspecified)	41.3	7.2	18.5%	-7.7%	14.7%	9.6%
O=C(N/N=C/c1ccc(N2CCOCC2)cc1)c1ccccc1OCCOc1ccccc1	12.4	10.4	?	-2.3%	8.91µM*	?
CCN(CC)CCOC(=O)c1ccc(NC(=O)/C=C/c2cccs2)cc1	117.9*	74.8*	?	-3.0%	?	?
SMILES	Shiga inhibitor	Cycloheximide cs	Pf growth 96h	AMA1-RON2 inh	HCV inh	Pf growth 48h
Cc1c(C(=O)O)cccc1-c1ccc(C=O)o1	54.0*	34.6*	-4.5%	0.7%	-0.2%	43.7%
CC(C)n1cc(CN2CCC(C(=O)Nc3ccc(Oc4ccccc4F)cc3)CC2)cn1	-14.1	-5.6	-2.3%	8.3%	11.2µM*	?
Cc1ccc(Nc2ncnc3c2cnn3C)cc1	60.7*	27.2*	?	0.0%	-23.4%	28.2%
Cc1cc(C)n(CCOC(=O)c2sc3ccccc3c2Cl)n1	51.5	18.4*	-2.7%	4.2%	11.5%	30.9%
Nc1nc2ccc(N3CCOCC3)cc2s1	32.2*	33.6*	-30.3%	10.5%	5.4%	32.3%
Cc1nnc(SCC(=O)c2ccc(Cl)cc2)n(N)c1=O	72.6	13.3	0.0%	-24.8%	3.0%	0.0%
CCCS(=O)(=O)NC(=O)C1(C)CCN(C(=O)c2ccc(SC(F)(F)F)cc2)C1 (stereo unspecified)	.	.	.	-6.1%	.	.
COc1cccc(C(C)(O)c2nc(/C=C/c3ccccc3)cs2)c1 (stereo unspecified)	.	.	.	13.5%	.	.
COc1ccc(-c2cc(C(F)(F)F)n3nc(C(=O)NCc4ccco4)cc3n2)cc1	12.1	-0.8	?	5.0%	?	9.28µM*
C#CCOCCOCCOCCNc1nc(N2CCN(C(=O)C(CCC(=O)O)n3cc(C(N)CC(C)C)nn3)CC2)nc(N2CCN(C(=O)C(Cc3cc4ccccc4[nH]3)n3cc(C(N)Cc4ccc(O)cc4)nn3)CC2)n1 (stereo unspecified)	-9.6	-3.1	2.0%	12.4%	-7.8%[8.37 µM]	-13.2%
Cc1ccc2nc(NC(=O)CN(C)S(=O)(=O)c3cccc4nsnc34)sc2c1	6.9	7.7	?	-9.3%	-8.9%	10.4%
CC1CCN(c2ccc3nnc(CCC(=O)N4CCN(c5ccc(F)cc5)CC4)n3n2)CC1	-3.0	-1.8	-16.6%	-8.2%	?	5.22µM*
CC(NC(=O)c1ccco1)c1nc(-c2ccc(C(C)(C)C)cc2)no1 (stereo unspecified)	49.0*	15.2	?	-20.1%	15.8µM*	-3.5%
CC(C)(C)OC(=O)NCCCCCNC(=O)c1[nH]cnc1C(=O)N[C@@H](Cc1ccccc1)C(=O)OC(C)(C)C	.	.	.	99.2%	18.0%	.
Cc1nc2c(=O)n(C)c(=O)n(C)c2nc1Cl	-13.4	-6.7	4.1%	8.6%	14.1µM*	9.7%
O=C(Nc1nnc(-c2ccccc2)s1)c1ccccc1F	58.9*	73.5*	82.6%	0.6%	15.5%	116.1%
Cc1cc(NC(=O)c2cccc(S(=O)(=O)N3CCCCC3)c2)no1	10.7	9.3*	20.6%	-1.9%	.	?
S=C(Nc1ccccc1)Nc1ccc2cn[nH]c2c1	55.1*	46.1*	102.3%	28.2%	8.5%	101.5%
Cc1cc(C(=O)NCCC2=CCCCC2)c(C)o1	117.2*	38.9*	?	14.5%	8.9%	201.7%
COCCNC(=O)Cc1c(C)c2c(cc(C)c3c(C(C)(C)C)coc32)oc1=O	20.7	0.9	?	-0.1%	?	0.3%[0.00184 µM]
CC(=O)N1c2ccc(S(=O)(=O)N3CCC(C(=O)NCc4ccc(C)cc4)CC3)cc2CC1C (stereo unspecified)	16.7	-2.5	11.7µM*	5.3%	?	?

Assay outcomes deposited in PubChem BioAssay by National Center for Advancing Translational Sciences (NCATS).
